Results reported in PubChem BioAssay (NCI).
About 79,000 compounds went through this panel and 15% of them were active in at least one assay; those are over-represented in the sample as a whole. The source made the active and inactive calls. Cut-off read from the data, not from the text of the source: active = growth inhibition above about 70%; inactive = the rest.

Tests used:
[1] = NCI Yeast Anticancer Drug Screen. Data for the rad52 strain (AID 147);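 note: 0% = growth of vehicle-treated control cultures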; settings: S. cerevisiae rad52 mutant growth inhibition, stronger effect = higher value
Outline: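 DNA repair-defective yeast; compound exposure; growth scored against vehicle controls.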

[2] = NCI Yeast Anticancer Drug Screen. Data for the wt1 strain (AID 149);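 note: 0% = growth of vehicle-treated wt1 cultures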; settings: S. cerevisiae wt1 strain (SPY 50644) growth inhibition, stronger effect = higher value
Outline: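 Using yeast strain wt1, compound-induced growth inhibition was determined against vehicle-treated cultures.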

[3] = NCI Yeast Anticancer Drug Screen. Data for the rad50EPP+ strain (AID 151);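 note: 0% = growth of vehicle-treated control cultures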; settings: S. cerevisiae rad50 mutant strain, stronger effect = higher value
Outline: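 rad50EPP+ yeast treated with test compounds. Readout: growth vs vehicle control.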

[4] = NCI Yeast Anticancer Drug Screen. Data for the rad50 strain (AID 155);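 note: 0% = growth of vehicle-only cultures of the same strain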; settings: S. cerevisiae rad50 strain growth inhibition, stronger effect = higher value
Outline: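 Relative growth inhibition (compound vs vehicle) was measured in yeast with a defined repair-gene alteration.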

[5] = NCI Yeast Anticancer Drug Screen. Data for the mec2-1 strain (AID 157); settings: S. cerevisiae mec2-1 strain, stronger effect = higher value
Outline: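 Growth inhibition is read against vehicle-treated controls after compound exposure of the mec2-1 yeast strain, which is defective in DNA damage repair or cell cycle control.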

[6] = NCI Yeast Anticancer Drug Screen. Data for the rad14 strain (AID 159);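 note: 0% = growth of vehicle-treated control cultures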; settings: S. cerevisiae rad14 strain growth inhibition, stronger effect = higher value
Outline: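 Screen for anticancer potential: a yeast strain altered in DNA damage repair is grown with compound, and reduced growth is quantified against vehicle controls.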

[7] = NCI Yeast Anticancer Drug Screen. Data for the sgs1 mgt1 strain (AID 161);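 note: 0% = growth of cultures given vehicle only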; settings: S. cerevisiae sgs1 mgt1 strain, stronger effect = higher value
Outline: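 Yeast cells carrying a defined DNA-repair defect were exposed to test compounds. Growth inhibition was measured relative to vehicle-treated controls.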

[8] = NCI Yeast Anticancer Drug Screen. Data for the CLN2oe strain (AID 163);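 note: 0% = growth of vehicle-only control cultures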; settings: S. cerevisiae CLN2oe strain, stronger effect = higher value
Outline: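 Compound-treated yeast; growth vs vehicle ctrl = % inhibition. Genetically altered strain (cell-cycle control).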

[9] = NCI Yeast Anticancer Drug Screen. Data for the cln2 rad14 strain (AID 165);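 note: 0% = growth equal to vehicle treated cultures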; settings: S. cerevisiae cln2 rad14 strain, stronger effect = higher value
Outline: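 Growth inhibition, relative to vehicle-treated controls, is the read-out. The test organism is a yeast strain with defined genetic alterations, cln2 rad14.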

[10] = NCI Yeast Anticancer Drug Screen. Data for the bub3 strain (AID 167); settings: S. cerevisiae bub3 mutant strain, stronger effect = higher value
Outline: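 Screening used yeast with an engineered genetic alteration affecting cell cycle control. Compound-exposed cultures were compared with vehicle cultures, and reduced growth was taken as inhibition.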

[11] = NCI Yeast Anticancer Drug Screen. Data for the wt2 strain (AID 169);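 note: 0% = growth of vehicle-treated yeast cultures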; settings: S. cerevisiae wt2 strain growth inhibition, stronger effect = higher value
Outline: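 Compound exposure of yeast; growth compared with vehicle controls; inhibition reported.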

[12] = NCI Yeast Anticancer Drug Screen. Data for the mlh1 strain (AID 171);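 note: 0% = growth of vehicle-treated control cultures of the same strain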; settings: S. cerevisiae mlh1 strain growth inhibition, stronger effect = higher value
Outline: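 Compounds are applied to a genetically altered yeast strain, and its growth is compared with that of vehicle-treated cultures to give percent inhibition.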

[13] = NCI Yeast Anticancer Drug Screen. Data for the sgs1 strain (AID 173);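 note: 0% = growth of vehicle-only control cultures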; settings: S. cerevisiae sgs1 mutant, stronger effect = higher value
Outline: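 Compounds applied to genetically altered yeast; growth compared with vehicle-treated cultures to give % inhibition.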

[14] = NCI Yeast Anticancer Drug Screen. Data for the mlh1 rad18 strain (AID 175); settings: S. cerevisiae mlh1 rad18 strain growth inhibition, stronger effect = higher value
Outline: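 Cells of a genetically altered yeast strain, deficient in DNA damage repair, were treated with compound. Their growth was then compared with that of vehicle-treated cultures to give inhibition.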

[15] = NCI Yeast Anticancer Drug Screen. Data for the rad18 strain (AID 177); settings: S. cerevisiae rad18 mutant growth inhibition, stronger effect = higher value
Outline: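 Compounds are applied to a repair-deficient yeast strain, and growth is compared with that of vehicle-treated cultures to give percent inhibition.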

[16] = at 5.0 µM (retest, dose inferred, filed as 0.5)
[17] = at 50.0 µM (retest, dose inferred, filed as 5.0)

Measured: growth inhibition

Nc1ccc(CCl)cc1Cc1c(O)ccc2ccccc12
active: [3]; at 100.0 µM 74% | [5]; [17] 84% | [7]; at 50.0 µM 70.3%
inactive: [1]; at 1.2 µM 0% | [1]; at 3.7 µM 3% | [1]; at 11.0 µM 9% | [1]; at 33.0 µM 19% | [1]; at 100.0 µM 36% | [2]; at 1.2 µM -1% | [2]; at 3.7 µM 6% | [2]; at 11.0 µM 12% | [2]; at 33.0 µM 19% | [2]; at 100.0 µM 30% | [3]; at 1.2 µM 8% | [3]; at 3.7 µM 15% | [3]; at 11.0 µM 40% | [3]; at 33.0 µM 61% | [4]; at 1.2 µM 1% | [4]; at 3.7 µM 4% | [4]; [16] 6% | [4]; at 11.0 µM 8% | [4]; at 33.0 µM 13% | [4]; [17] 41% | [4]; at 50.0 µM 51.4% | [4]; at 100.0 µM 27% | [5]; at 1.2 µM 1% | [5]; at 3.7 µM 0% | [5]; [16] -6% | [5]; at 11.0 µM 6% | [5]; at 33.0 µM 13% | [5]; at 50.0 µM 37.2% | [5]; at 100.0 µM 33% | [6]; at 1.2 µM 1% | [6]; at 3.7 µM 3% | [6]; at 11.0 µM 8% | [6]; at 33.0 µM 16% | [6]; at 100.0 µM 29% | [7]; [16] 2% | [7]; [17] 64% | [8]; at 1.2 µM -3% | [8]; at 3.7 µM -7% | [8]; at 11.0 µM 3% | [8]; at 33.0 µM -1% | [8]; at 100.0 µM 34% | [9]; [16] 6% | [9]; [17] 61% | [9]; at 50.0 µM 29.3% | [10]; at 1.2 µM -4% | [10]; at 3.7 µM -2% | [10]; [16] 3% | [10]; at 11.0 µM 0% | [10]; at 33.0 µM 1% | [10]; [17] 43% | [10]; at 50.0 µM 55% | [10]; at 100.0 µM 27% | [11]; at 1.2 µM 1% | [11]; at 3.7 µM 6% | [11]; at 11.0 µM 16% | [11]; at 33.0 µM 23% | [11]; at 100.0 µM 32% | [12]; at 1.2 µM 1% | [12]; at 3.7 µM 2% | [12]; at 11.0 µM 5% | [12]; at 33.0 µM 8% | [12]; at 100.0 µM 31% | [13]; at 1.2 µM 1% | [13]; at 3.7 µM 1% | [13]; at 11.0 µM 10% | [13]; at 33.0 µM 21% | [13]; at 100.0 µM 38% | [14]; [16] 0% | [14]; [17] 61% | [14]; at 50.0 µM 66.7% | [15]; at 1.2 µM 1% | [15]; at 3.7 µM 1% | [15]; at 11.0 µM 7% | [15]; at 33.0 µM 16% | [15]; at 100.0 µM 33%

COCCCN(Cc1cc(OC)c(OC)c(OC)c1)C(=S)Nc1cccc(Cl)c1
active: [10]; [17] 79% | [10]; at 50.0 µM 72.2% | [10]; at 100.0 µM 72%
inactive: [1]; at 1.2 µM 20% | [1]; at 3.7 µM 12% | [1]; at 11.0 µM 7% | [1]; at 33.0 µM 23% | [1]; at 100.0 µM 46% | [2]; at 1.2 µM 15% | [2]; at 3.7 µM 12% | [2]; at 11.0 µM 9% | [2]; at 33.0 µM 15% | [2]; at 100.0 µM 24% | [3]; at 1.2 µM -12% | [3]; at 3.7 µM -21% | [3]; at 11.0 µM -28% | [3]; at 33.0 µM -6% | [3]; at 100.0 µM -9% | [4]; at 1.2 µM -24% | [4]; at 3.7 µM -13% | [4]; [16] 43% | [4]; at 11.0 µM -14% | [4]; at 33.0 µM -8% | [4]; [17] 69% | [4]; at 50.0 µM 22.7% | [4]; at 100.0 µM 40% | [5]; at 1.2 µM -12% | [5]; at 3.7 µM 4% | [5]; [16] 51% | [5]; at 11.0 µM -19% | [5]; at 33.0 µM -18% | [5]; [17] 56% | [5]; at 50.0 µM -9.3% | [5]; at 100.0 µM 20% | [6]; at 1.2 µM -28% | [6]; at 3.7 µM -7% | [6]; at 11.0 µM -32% | [6]; at 33.0 µM -32% | [6]; at 100.0 µM 15% | [7]; [16] -32% | [7]; [17] 4% | [7]; at 50.0 µM 24.4% | [8]; at 1.2 µM 0% | [8]; at 3.7 µM -9% | [8]; at 11.0 µM -30% | [8]; at 33.0 µM -26% | [8]; at 100.0 µM 1% | [9]; [16] 41% | [9]; [17] 46% | [9]; at 50.0 µM 17.4% | [10]; at 1.2 µM -3% | [10]; at 3.7 µM 0% | [10]; [16] 5% | [10]; at 11.0 µM -2% | [10]; at 33.0 µM 30% | [11]; at 1.2 µM 5% | [11]; at 3.7 µM -3% | [11]; at 11.0 µM -9% | [11]; at 33.0 µM 14% | [11]; at 100.0 µM 43% | [12]; at 1.2 µM 0% | [12]; at 3.7 µM -19% | [12]; at 11.0 µM -38% | [12]; at 33.0 µM -30% | [12]; at 100.0 µM 31% | [13]; at 1.2 µM -20% | [13]; at 3.7 µM -22% | [13]; at 11.0 µM -21% | [13]; at 33.0 µM -16% | [13]; at 100.0 µM 36% | [14]; [16] 46% | [14]; [17] 67% | [14]; at 50.0 µM 19.2% | [15]; at 1.2 µM -17% | [15]; at 3.7 µM -25% | [15]; at 11.0 µM -17% | [15]; at 33.0 µM -15% | [15]; at 100.0 µM 27%
